GALK inhibitor = inhibits human galactokinase; recombinant GALK, Kinase-Glo ATP luminescence, 1 h; 44,000 tested, under 10 active; Potency, µM (highest dose often 57.5 µM), for the others: at the top dose activity, negative = inhibition, usual class: inhibitors; AID 1347072; P51570;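 also: plate controls were full GALK reaction for no effect and reaction lacking GALK for full effect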
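5 nM GALK; 35 uM ATP; 100 uM D-galactose; 20 mM HEPES pH 8.0, 5 mM MgCl2, 60 mM NaCl, 1 mM DTT, 0.01% BSA; 1 h RT; Kinase-Glo Plus luminescence.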
HTT prom inh = inhibits huntingtin promoter activity; HEK293 HTT promoter firefly luciferase reporter, 24 h; hit rate 0.93% among 48,000; Potency, µM (doses to about 57.5 µM), without a hit: at the highest dose activity change, negative = inhibition, hits mostly inhibitors; also: potency is read from the fitted curve at half-maximal effect; nearly all actives have a fitted effect of over 50% in size
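Firefly luciferase readout (Dual-Glo, 10 min RT) after 24 h, 37 °C compound exposure (final up to 57.5 uM) of HEK293 reporter cells cultured 24 h beforehand; PTC124 at 50 uM final as control inhibitor; activity scaled vehicle 0%, zero RLU -100%.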
NTMT1 inh = blocks human N-terminal methyltransferase 1 activity. Q9BV86. NTMT1 MTase-Glo SAH luminescence, purified enzyme. Potency, µM (doses to about 114 µM), inactives show at the highest dose activity change, negative = inhibition, most hits filed as inhibitors. hit rate 2.5% among 59,000;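 also: potency is read from the fitted curve at half-maximal effect; plate controls were DMSO vehicle for no effect and no enzyme for full effect; nearly all actives have a fitted effect of over 65% in size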
Target sequence (Q9BV86 whole entry, looked up): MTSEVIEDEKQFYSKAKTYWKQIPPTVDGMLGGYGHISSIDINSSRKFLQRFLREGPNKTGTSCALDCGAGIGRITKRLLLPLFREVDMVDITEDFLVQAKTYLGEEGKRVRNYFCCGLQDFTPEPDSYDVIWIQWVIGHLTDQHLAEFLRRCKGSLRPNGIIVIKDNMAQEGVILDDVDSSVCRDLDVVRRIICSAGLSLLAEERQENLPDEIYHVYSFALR
B2AR arrestin ag = beta-arrestin recruitment by human beta2-adrenergic receptor ligands | Potency, µM (highest dose often 46.1 µM), actives largely listed as activators | 44,000 tested, under 10 active | AID 1347077 | HTLA Tango cells, beta-arrestin recruitment, luciferase luminescence, 18 h | P07550;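 also: potency is read from the fitted curve at half-maximal effect; 0% = DMSO and full agonism = EC100 isoproterenol or metaproterenol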
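Tango cells (recombinant beta2-AR, beta-arrestin, tTA-driven luciferase), 1500/well in DMEM 1% FBS, treated 18 h at 37 °C with compounds up to 46 µM; luciferin mix added, luminescence read after 15 min; %activity curves fitted and curve-classed.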
HTT-AS act = HTT-AS promoter activation. hit rate 0.24% among 48,000. HEK293 HTT-AS promoter firefly luciferase reporter, 24 h; response scale: percent change from vehicle, -100% = no light. Potency, µM (top dose mostly 57.5 µM), without a hit: at the top dose activity change, positive = activation, actives largely listed as activators; also: potency is read from the fitted curve at half-maximal effect; nearly all actives have a fitted effect of over 55% in size
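Quantitative HTS used concentration series of up to 57.5 uM final on HEK293 luciferase reporter cells, 24 h at 37 degrees C. Readout was Dual-Glo firefly luminescence.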
TSG101-PTAP inh = blocks PTAP binding to human TSG101, validation. Q99816. Fluorescence polarization, FITC-PTAP peptide/Tsg101, 20 min. Potency, µM (highest dose often 115 µM), most hits filed as inhibitors. 44,000 tested, under 10 active. AID 1347069; also: potency is read from the fitted curve at half-maximal effect; 0% is about no effect
Target sequence (Q99816 whole entry, looked up): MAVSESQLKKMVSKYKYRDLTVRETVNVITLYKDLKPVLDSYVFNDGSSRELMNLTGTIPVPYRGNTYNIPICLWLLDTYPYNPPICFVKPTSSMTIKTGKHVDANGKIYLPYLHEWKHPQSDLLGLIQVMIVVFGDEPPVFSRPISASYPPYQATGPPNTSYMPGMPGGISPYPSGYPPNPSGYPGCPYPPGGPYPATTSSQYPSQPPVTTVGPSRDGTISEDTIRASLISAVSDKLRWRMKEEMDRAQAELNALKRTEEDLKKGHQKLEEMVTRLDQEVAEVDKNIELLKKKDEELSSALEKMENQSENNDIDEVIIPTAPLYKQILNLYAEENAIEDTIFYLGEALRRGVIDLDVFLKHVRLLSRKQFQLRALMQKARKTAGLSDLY
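Steps: Tsg101 binding domain (10 uM final) in HEPES pH 7.5/NaCl/Tween 20/EDTA/TCEP; add compound; add FITC-PTAP peptide (50 nM final); incubate 20 min r.t.; read polarization.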
The depositor's hits bear a star; i = inactive; ? = inconclusive; / = not tested or not shown; ! = not confirmed by another sample; [ ] = another dose, or the depositor's remark. This is one part of a sample in which hits are shown more often than they occur. Calls follow the shape of the dose curve; as a rule, active = well fitted curve in the direction sought with a large enough effect; inconclusive = small, poorly fitted or top-dose-only effect, or another doubt; inactive = no such curve, though single readings can be large; an effect the other way counts as inactive or inconclusive.

SMILES | GALK inhibitor | HTT prom inh | NTMT1 inh | B2AR arrestin ag | HTT-AS act | TSG101-PTAP inh
CN(C)c1ccc(CNc2nc(-c3ccco3)nn2S(=O)(=O)c2ccc(Cl)cc2)cc1 | -4% | 38% | -2% | i | ? | i
CS(=O)(=O)c1ccc([C@@H](CC2CCCC2)C(=O)Nc2cnccn2)cc1Cl | / | / | 16%[228 µM] | / | / | /
Cc1ccc(NC(=O)CCc2c(C)nc3cc(-c4ccccc4)nn3c2C)cc1F | 0% | 2µM* | -19% | i | -71% | i
O=C(O)c1ccc(-c2c[nH]c3ncc(-c4ccccc4)cc23)cc1C1CCCC1 | / | -18% | 25µM* | / | -11% | /
COc1cccc(CN(C)c2ccc([S+](=O)([O-])Nc3nccs3)cc2)c1O | / | / | -6% | / | / | /
COc1cc(Cl)c(C)cc1NC(=O)CSc1ncc(S(=O)(=O)c2ccc(C(C)(C)C)cc2)c(=O)[nH]1 | -6% | -4% | 18µM* | i | -9% | i
N#C/C(=C\c1ccc(-c2cc(Cl)ccc2Cl)o1)C(=O)Nc1ccccc1C(=O)O | 0% | 16% | 10µM* | i | -4% | i
COc1ccc(Br)cc1CC1C(=O)Nc2ccccc21 (stereo not given) | 6% | 13µM* | 25µM* | i | -51% | i
Cn1ccc2cc(-c3ccc4ncnc(NCc5ccc6c(c5)OCO6)c4c3)ccc21 | / | / | 10% | / | / | /
COc1cccc(CSc2nc3n(n2)C(c2ccc(C(=O)O)cc2)C(C(=O)Nc2ccccc2)=C(C)N3)c1 (stereo not given) | -1% | 13% | 45µM* | i | 6% | i
CC1(C(=O)O)CCC2(C)CCC3(C)C(=CC(=O)C4C5(C)CCC(OC6OC(C(=O)O)C(O)C(O)C6OC6OC(C(=O)O)C(O)C(O)C6O)C(C)(C)C5CCC43C)C2C1 (stereo not given) | / | / | 7% | / | / | /
Cc1noc(-c2sc3c(c2-c2nc4ccccc4s2)CCNC3)n1 | / | / | 18% | / | / | /
CC(C)c1cc(-c2n[nH]c(=O)n2-c2ccc3c(ccn3C)c2)c(O)cc1O | / | ? | 28µM*! | / | -59% | /
FC(F)(F)c1ccccc1-c1nc(NCc2ccc(-c3cccc(Cl)c3)cc2)c2ccccc2n1 | / | / | 18% | / | / | /
COC(=O)c1c(NC(=O)CCCOc2ccc(C)cc2)sc2c1CCCC2 | -1% | -10% | -6% | i | -19% | i
O=C(Nc1ccc(Oc2ccccc2)cc1)c1ccc(F)c(S(=O)(=O)N2CCN(c3cccc(Cl)c3)CC2)c1 | 0% | ? | 13% | i | -44% | i
COc1cc2c(=O)n(CCc3ccccc3)c(=O)n(CC(=O)Nc3ccccc3)c2cc1OC | 2% | -25% | 79µM* | i | -35% | i
CC1=C(C(=O)c2ccccc2)C(c2ccccc2Cl)N=C(Nc2nc3ccccc3o2)N1 (stereo not given) | / | / | 11% | / | / | /
C=CC(=O)N1CC[C@@H](Oc2nc(Nc3ccc(N4CCC(N5CCN(C)CC5)CC4)cc3)c(C(N)=O)nc2CC)C1 | / | / | 4µM* | / | / | /
Cc1ccc(C)c(NC(=O)c2ccc3c(c2)CCCN3S(C)(=O)=O)c1 | 4% | 34% | -1% | i | 7.9µM* | i
O=C(c1ccc(F)cc1)N1c2nc(-c3ccco3)nn2C2(CCCCC2)[C@@H]2CCCC[C@@H]21 | 6% | -28% | -17% | i | -32% | i
CC(C)c1ccc2oc3nc(N)c(C(=O)O)cc3c(=O)c2c1 | / | 28% | 32µM* | / | ? | /
COc1cc2c(cc1O)CC[C@@H]1[C@@H]2CC[C@]2(C)[C@@H](O)CC[C@@H]12 | / | / | 35µM* | / | / | /
COC(=O)C1=C(C)NC(c2ncc(F)cc2F)=N[C@H]1c1ccc(F)cc1Cl | / | / | 15% | / | / | /
CCCCC(C)(C)[C@H](O)C=C[C@H]1[C@H](O)CC(=O)[C@H]1CC=CCCCC(=O)O | / | -8% | 50µM* | / | -8% | /
SMILES | GALK inhibitor | HTT prom inh | NTMT1 inh | B2AR arrestin ag | HTT-AS act | TSG101-PTAP inh
O=[N+]([O-])c1ccc(CNc2nc(NCc3cccc(C(F)(F)F)c3)nc3nc[nH]c23)cc1 | / | / | 10%[57.5 µM] | / | / | /
CCCCOC(=O)c1cccc(NC(=O)c2cc3ccccc3o2)c1 | 0% | 10µM* | 1% | i | -52% | i
C[C@@]1(c2ncncc2F)NC(=O)c2cc(-c3cn[nH]c3)ccc21 | / | / | 0% | / | / | /
CCc1ccc(S(=O)(=O)c2cnc(SCC(=O)Nc3ccc(OC)cc3OC)[nH]c2=O)cc1 | 6% | 9% | -18% | i | 22% | i
CCNCCc1ccc(CN(CC)c2cc(OC)ccc2[C@@H]2CCc3cc(O)ccc3C2)cc1 | / | / | 45µM* | / | / | /
CCOc1ccc(CCNC(=O)c2ccnn2Cc2cccc(C)c2)cc1OCC | / | / | 13% | / | / | /
CCN(CC)CCCC[C@H](NC(=O)[C@H](CC(C)C)NC(=O)[C@H](C)NC(=O)[C@H](Cc1ccccc1)NC(=O)c1ccc(C(C)(C)C)cc1)C(=O)N[C@@H](CO)C(=O)OC | / | / | 8% | / | / | /
C1=C/COCc2cc(ccc2OCCN2CCCC2)Nc2nccc(n2)-c2cccc(c2)COC/1 | / | / | 25µM* | / | / | /
COc1ccc(-c2cc(C(C)=O)c(C)n2CCC(=O)Nc2cc(C)ccc2OC)cc1 | 1% | -24% | -4% | i | -22% | i
CC/C=C\CC1C(=O)CCC1CC(=O)OC (stereo not given) | / | / | 25% | / | / | /
COc1cc(/C=C2\C(=O)Nc3ccccc32)ccc1O | / | / | 79µM* | / | / | /
Cc1ccc(/C=C/C(=O)Nc2ccccc2C(N)=O)o1 | 4% | 60% | ? | i | 4µM* | i
O=S(=O)(c1cccc2c(I)cccc12)N1CCCNCC1 | / | / | 40µM*! | / | / | /
C/C=C1\NC(=O)[C@H]2CSSCC/C=C\[C@H](CC(=O)N[C@H](C(C)C)C(=O)N2)OC(=O)[C@H](C(C)C)NC1=O | / | / | -4% | / | / | /
O=C(Nc1nnc(-c2ccco2)o1)c1ccncc1 | / | / | 10% | / | / | /
CC(=O)c1cc2c(o1)C(=O)c1ccccc1C2=O | / | / | 31% | / | / | /
Cc1cccc(N2CCN(S(=O)(=O)c3cc(C(=O)Nc4ccc(Oc5ccccc5)cc4)ccc3F)CC2C)c1 (stereo not given) | -1% | 1µM* | 5% | i | -46% | i
CCCCC1CCC(CCCC(C)CCC(=O)O)CC1 (stereo not given) | 8% | -27% | 45µM* | i | -14% | i
CCOC(=O)c1[nH]c2c(c1C)C(=S)CC(c1ccco1)C2 (stereo not given) | / | / | 40µM* | / | / | /

Assay outcomes deposited in PubChem BioAssay by National Center for Advancing Translational Sciences (NCATS).
